The results in this text go back to PubChem BioAssay (NCATS).

Records with an inconclusive call do not appear. Values without a mark were called inactive. Activity calls are given as the source filed them. The call rests on the fitted dose curve; in most records, active means well fitted inhibition curve with a large enough effect; inconclusive means small, poorly fitted or top-dose-only effect; inactive means no such curve, though single readings can be large or run the other way.
Potency means the concentration at half of the fitted maximal effect.

One assay can be described thus: qHTS Screen of the MIPE 4.0 Collection Against Ewings Sarcoma (TC71) (AID 1259253). Further: nearly all actives have a fitted effect of over 40% in size.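 On viability (% of DMSO): 100% = DMSO-treated cells and 0% = medium-only wells without cells.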 The conditions noted are these: TC71 Ewing sarcoma viability, CellTiter-Glo, 48 h; series mostly up to 45.8 µM; viability (% of DMSO): at the top concentration. The method in brief: (§1)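 Cells plated in serum-containing RPMI (5% FBS) and treated with compound dilutions for 48 h. Readout luminescent viability; normalization relied on vehicle (no inhibition) and media-only columns (full inhibition).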
A general note: Quantitative high-throughput screening tests each substance at several concentrations.
Turning to `CC(=O)[C@H]1CC[C@H]2[C@@H]3CCC4=CC(=O)CC[C@]4(C)[C@H]3CC[C@]12C`, the Potency is 3.32 µM (active).

On to `Cc1nnc(NS(=O)(=O)c2ccc(N)cc2)s1`, for which the Potency was 10.5 µM (active). On the same count and under the same terms, next, `C[C@@H](NCCCc1cccc(C(F)(F)F)c1)c1cccc2ccccc12`: 1.48 µM (active). For the molecule `COC(c1ccccc1)(c1ccccc1)[C@H](Oc1nc(C)cc(C)n1)C(=O)O`, the “viability (% of DMSO)” value was 117%. Consider `COc1cc(NS(=O)(=O)c2ccc(N)cc2)nc(OC)n1`, for which the “viability (% of DMSO)” value is 131%.

A short description of the next assay: qHTS Screen of the MIPE 4.0 Collection Against Ewings Sarcoma (EW8) (AID 1259255). Further: nearly all actives have a fitted effect of over 35% in size.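 On viability: 100% = DMSO-treated cells and 0% = medium-only wells without cells.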 The conditions noted are these: EW8 Ewing sarcoma viability, CellTiter-Glo, 48 h; series mostly up to 45.8 µM; viability: at the top concentration. The method in brief:
as §1
For the molecule `CNCC[C@H](Oc1cccc2ccccc12)c1cccs1`, the Potency was 7.43 µM (active). In the case of `NC(=O)c1cccc(N)c1`, the viability – broadly, a read-out of living cells in per cent, often relative to untreated cells – was 124%.

In the case of `N=C(N)c1ccc(OCCCCCOc2ccc(C(=N)N)cc2)cc1`, the Potency is 14.8 µM (active). As for `CC(C(=O)O)c1ccc2c(c1)CC(=O)c1ccccc1S2` (stereo not drawn), the “viability” value was 115%. Regarding `CC(C)OC(=O)OCOP(=O)(CO[C@H](C)Cn1cnc2c(N)ncnc21)OCOC(=O)OC(C)C`, the Potency is 23.5 µM (active). For `CC1(C)[C@H](C(=O)O)N2C(=O)C[C@H]2S1(=O)=O`, the “viability” value was 110%. Regarding `CCc1cc(C(N)=S)ccn1`, the “viability” value is 114%. On to `C[C@@H]1CN(c2c(F)c(N)c3c(=O)c(C(=O)O)cn(C4CC4)c3c2F)C[C@H](C)N1`, for which the “viability” value is 105% [at 23.2 µM]. Regarding `S=P(N1CC1)(N1CC1)N1CC1`, the Potency was 6.62 µM (active). For the molecule `COc1nc(N)nc2c1ncn2[C@@H]1O[C@H](CO)[C@@H](O)[C@@H]1O`, the “viability” value was 105%. Same read-out and setting: next, `CCN1CCCC1CNC(=O)c1cc(S(N)(=O)=O)ccc1OC` (stereo not drawn): 109%; `COc1ccc(-c2ccc3cc(C(=O)O)ccc3c2)cc1C12CC3CC(CC(C3)C1)C2`: 106%; `CCOC(=O)c1ccc(C#Cc2ccc3c(c2)C(C)(C)CCS3)nc1`: 114%.

On to `CC(C)OC(=O)C(C(=O)OC(C)C)=C1SC=CS1`, for which the “viability” value is 110%. As for `O[C@@H](CNC[C@H](O)[C@H]1CCc2cc(F)ccc2O1)[C@@H]1CCc2cc(F)ccc2O1`, the Potency is 20.9 µM (active). In the case of `CN(C)CCc1c[nH]c2ccc(C[C@H]3COC(=O)N3)cc12`, the “viability” value was 104%.

Turning to `COc1ncnc(NS(=O)(=O)c2ccc(N)cc2)c1OC`, the “viability” value is 114%. For `CO[C@@]12[C@H](COC(N)=O)C3=C(C(=O)C(C)=C(N)C3=O)N1C[C@@H]1N[C@@H]12`, the Potency is 0.0662 µM (active). The same measure, in the same setting: next, `CO[C@@H]1[C@@H](OC(N)=O)[C@@H](O)[C@H](Oc2ccc3c(O)c(NC(=O)c4ccc(O)c(CC=C(C)C)c4)c(=O)oc3c2C)OC1(C)C`: 2.09 µM (active). As to `Cc1ncc([N+](=O)[O-])n1CCO`, the “viability” value was 117%. `CC(C)Cn1cnc2c(N)nc3ccccc3c21`: the Potency was 7.43 µM (active). Take `O=C(O)CSCC(=O)NC1CCSC1=O` (stereo not drawn): the “viability” value was 125%. In the case of `Cc1onc(-c2ccccc2Cl)c1C(=O)N[C@@H]1C(=O)N2[C@@H]1SC(C)(C)[C@@H]2C(=O)O`, the “viability” value is 110%. As for `CC(C)(Sc1cc(C(C)(C)C)c(O)c(C(C)(C)C)c1)Sc1cc(C(C)(C)C)c(O)c(C(C)(C)C)c1`, the “viability” value is 80.1%.

For the molecule `NS(=O)(=O)c1cc2c(cc1Cl)NC(C(Cl)Cl)NS2(=O)=O` (stereo not drawn), the “viability” value is 122%. Same read-out and setting: as for `C[C@]12C=CC(=O)C=C1CC[C@@H]1[C@@H]2C(=O)C[C@@]2(C)[C@H]1CC[C@]2(O)C(=O)CO`, the figure is 113% [at 23.2 µM]. With `COc1cc(NCc2ccc3nc(N)nc(N)c3c2C)cc(OC)c1OC`, the Potency is 1.32 µM (active).

`O=C(NCC1CN(c2ccc(N3CCOCC3=O)cc2)C(=O)O1)c1ccc(Cl)s1` (stereo not drawn): the “viability” value is 91%. Consider `CC(=O)[C@H]1CC[C@H]2[C@@H]3CCC4=CC(=O)CC[C@]4(C)[C@H]3CC[C@]12C`, for which the Potency was 9.35 µM (active). For `Cc1nnc(NS(=O)(=O)c2ccc(N)cc2)s1`, the Potency was 13.2 µM (active). As for `C[C@@H](NCCCc1cccc(C(F)(F)F)c1)c1cccc2ccccc12`, the “viability” value was 102%. The same measure, in the same setting: as for `COC(c1ccccc1)(c1ccccc1)[C@H](Oc1nc(C)cc(C)n1)C(=O)O`, the figure is 109%. On to `COc1cc(NS(=O)(=O)c2ccc(N)cc2)nc(OC)n1`, for which the “viability” value was 125%.

The next assay can be described thus: qHTS Screen of the MIPE 4.0 Collection Against Ewings Sarcoma (TC32) (AID 1259256). Further: nearly all actives have a fitted effect of over 45% in size.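 On viability (percent of control): 100% = DMSO-treated cells and 0% = medium-only wells without cells.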 Conditions: TC32 Ewing sarcoma viability, CellTiter-Glo, 48 h; series mostly up to 45.8 µM; viability (percent of control): at the top concentration. The method in brief: as §1
Regarding `CNCC[C@H](Oc1cccc2ccccc12)c1cccs1`, the Potency is 5.26 µM (active). Turning to `CC(C(=O)O)c1ccc2c(c1)CC(=O)c1ccccc1S2` (stereo not drawn), the “viability (percent of control)” value was 136%. With `C[C@@H]1CN(c2c(F)c(N)c3c(=O)c(C(=O)O)cn(C4CC4)c3c2F)C[C@H](C)N1`, the “viability (percent of control)” value was 60.3% [at 23.2 µM]. As to `S=P(N1CC1)(N1CC1)N1CC1`, the Potency is 2.64 µM (active). In the case of `COc1nc(N)nc2c1ncn2[C@@H]1O[C@H](CO)[C@@H](O)[C@@H]1O`, the “viability (percent of control)” value was 129%. For the molecule `CCCCCCNC(=O)n1cc(F)c(=O)[nH]c1=O`, the Potency is 18.7 µM (active). In the case of `CC[C@H](C)C(=O)O[C@H]1C[C@@H](C)C=C2C=C[C@H](C)[C@H](CC[C@@H]3C[C@@H](O)CC(=O)O3)[C@H]21`, the Potency was 7.43 µM (active).

Consider `CC(C)OC(=O)C(C(=O)OC(C)C)=C1SC=CS1`, for which the “viability (percent of control)” value was 125%. On to `CO[C@@H]1[C@@H](OC(N)=O)[C@@H](O)[C@H](Oc2ccc3c(O)c(NC(=O)c4ccc(O)c(CC=C(C)C)c4)c(=O)oc3c2C)OC1(C)C`, for which the Potency is 5.9 µM (active). Turning to `Cc1ncc([N+](=O)[O-])n1CCO`, the “viability (percent of control)” value is 133%. Turning to `CC(C)Cn1cnc2c(N)nc3ccccc3c21`, the Potency is 18.7 µM (active). As for `O=C(O)CSCC(=O)NC1CCSC1=O` (stereo not drawn), the “viability (percent of control)” value was 127%.

With `Cc1onc(-c2ccccc2Cl)c1C(=O)N[C@@H]1C(=O)N2[C@@H]1SC(C)(C)[C@@H]2C(=O)O`, the “viability (percent of control)” value was 134%.

Take `CC1=CC(=O)c2ccccc2C1=O`: the Potency is 26.4 µM (active). With `CC(C)(Sc1cc(C(C)(C)C)c(O)c(C(C)(C)C)c1)Sc1cc(C(C)(C)C)c(O)c(C(C)(C)C)c1`, the Potency is 9.35 µM (active). Take `NS(=O)(=O)c1cc2c(cc1Cl)NC(C(Cl)Cl)NS2(=O)=O` (stereo not drawn): the “viability (percent of control)” value is 132%. On to `C[C@]12C=CC(=O)C=C1CC[C@@H]1[C@@H]2C(=O)C[C@@]2(C)[C@H]1CC[C@]2(O)C(=O)CO`, for which the “viability (percent of control)” value is 124% [at 23.2 µM].

Regarding `COc1cc(NCc2ccc3nc(N)nc(N)c3c2C)cc(OC)c1OC`, the Potency was 0.833 µM (active). On to `CC(=O)[C@H]1CC[C@H]2[C@@H]3CCC4=CC(=O)CC[C@]4(C)[C@H]3CC[C@]12C`, for which the Potency was 3.72 µM (active).

Turning to `COc1cc(NS(=O)(=O)c2ccc(N)cc2)nc(OC)n1`, the “viability (percent of control)” value is 145%.
